This test has as its target Luciferin 4-monooxygenase (Photinus pyralis) (UniProt P08659). Briefly: FLuc inhibitory activity for the follow-up compounds in a biochemical assay with an in-house formulation of detection reagent. The settings on record: purified FLuc, luminescence; series mostly up to 25.6 µM. Put shortly: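 qHTS 12-point titration (~25uM–0.1nM) against 10 nM firefly luciferase; activity read as luminescence after adding in-house reagent containing 1mM D-luciferin, 450uM ATP, 500uM Coenzyme A and 300mM MgCl.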

Inconclusive results are not listed. Active and inactive are the calls of the source. Calls come from the whole dose curve; as a rule, active = well fitted inhibition curve with a large enough effect; inconclusive = small, poorly fitted or top-dose-only effect; inactive = no such curve, though single readings can be large or run the other way.

Sequence of Luciferin 4-monooxygenase (Photinus pyralis) (P08659 whole entry, looked up): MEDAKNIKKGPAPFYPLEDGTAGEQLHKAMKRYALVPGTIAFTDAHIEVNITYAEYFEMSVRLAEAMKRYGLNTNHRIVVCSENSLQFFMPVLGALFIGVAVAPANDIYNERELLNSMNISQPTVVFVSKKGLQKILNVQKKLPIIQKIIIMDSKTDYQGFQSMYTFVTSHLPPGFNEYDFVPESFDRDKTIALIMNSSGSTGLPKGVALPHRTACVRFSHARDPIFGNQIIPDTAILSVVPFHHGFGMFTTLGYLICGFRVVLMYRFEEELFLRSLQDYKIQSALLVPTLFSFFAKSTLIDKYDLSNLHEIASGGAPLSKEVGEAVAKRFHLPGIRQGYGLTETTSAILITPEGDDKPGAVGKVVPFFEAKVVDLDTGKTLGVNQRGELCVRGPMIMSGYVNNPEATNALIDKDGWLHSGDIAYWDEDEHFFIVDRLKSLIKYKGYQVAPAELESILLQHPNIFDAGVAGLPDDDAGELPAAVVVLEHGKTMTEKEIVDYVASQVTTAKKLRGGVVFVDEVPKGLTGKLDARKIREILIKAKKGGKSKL

As to `Nc1cccc(-c2nc3ccc(N)cc3s2)c1`, the Potency is 3.9 µM (active).
